Hits are enriched below; roughly 3.6% of the tested compounds scored in any of these assays.
NadD block – inhibitors of Staphylococcus aureus NadD; actives 0.78% (n = 360,000); AID 602399; inhibition, % at 20 µM; purified NadD enzyme, colorimetric absorbance read-out; in the data active means inhibition above about 26%
FAS TE block – blocks the thioesterase domain of human fatty acid synthase | P49327 | recombinant FAS-TE, OMFH fluorogenic substrate, fluorescence endpoint | inhibition, % at 15 µM | actives 0.67% (n = 360,000);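 active means compounds whose normalised, plate-corrected inhibition of enzyme fluorescence in the single-dose primary screen is 50% or more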
Myeloid diff 2 – promotes myeloid progenitor differentiation; ER-HoxA9 myeloid progenitors, lysozyme-GFP differentiation, flow cytometry; calls only at 10 µM; actives 1% (n = 360,000); AID 624256;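 active means normalized GFP-positive differentiation at or above the plate's own cutoff, the solvent-only control mean plus 3 SD; inconclusive means no clear call, values can overlap the other calls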;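 further: cells exposed to compound for four days before flow analysis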
CendR NRP1 mod – alters CendR peptide binding to human NRP-1; O14786; actives 0.85% (n = 360,000); FAM-RPARPAR peptide binding to NRP-1, fluorescence polarization; inhibition, % at 25 µM;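 active means inhibition or corrected inhibition above about 18%, plus a signal ratio from 0.5 to 1.5, limit read from the data, passing the limit was not always enough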
CRFR2-BP antag – CRF-BP/CRF-R2 complex antagonism | inhibition, % at 11.8 µM | actives 0.59% (n = 350,000) | HEK293 CRF-R2/CRF-BP, CRF-induced calcium fluorescence;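 active means inhibition of the ligand-induced calcium signal above about 50% at the single tested concentration, limit read from the data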
Large screens that a line does not name were inactive.

CC[C@@H]1CCCCc2ccccc2[C@H](C(=O)C[C@H](O)CC(C)=O)OC1=O	CRFR2-BP antag 51.3
O=C(O)COc1ccccc1/C=N/NC(=O)c1cc(-c2ccccc2)nc2ccccc12	none
O=C(/C=C/c1ccccc1)c1ccccn1	CendR NRP1 mod 36.7
Cc1cccc(NC(=O)CCC(=O)c2cccs2)n1	none
CCC(=O)Nc1nc2nc(-c3ccccc3)cc(-c3ccccc3)n2n1	CendR NRP1 mod 20.7
COc1ccc(NC(=O)C(=O)NNC(=O)c2cccs2)cc1	none
CCOc1cc(/C=C2\CCC/C(=C\c3cc(Cl)c(O)c(OCC)c3)C2=O)cc(Cl)c1O	NadD block 46, Myeloid diff 2 active
COc1cc(C#Cc2c(-c3cncn3C)n(C)c3ccc(Br)cc23)cc(OC)c1	none
N#C/C(=C/c1cccn1-c1cccc(C(=O)O)c1)c1ccc(Cl)cc1	Myeloid diff 2 active
O=[N+]([O-])c1ccc(N/N=C/c2c[nH]c3ccccc23)cc1	Myeloid diff 2 active
CSc1ccc(OC2(C)CCN(Cc3ccc(-c4ccccn4)cc3)C2)cc1 (stereo not drawn)	none (no result: CRFR2-BP antag)
Cc1cc(-c2ccc(N3CCOCC3)cc2)nc2ccccc12	Myeloid diff 2 active
Cc1ccc(S(=O)(=O)c2nnn3c2nc(Nc2cccc(C)c2)c2ccccc23)cc1	none
N#CCSc1ccccc1NC(=O)CN1C(=O)C2CC=CCC2C1=O (stereo not drawn)	Myeloid diff 2 active
CCCc1cc(=O)oc2cc(C)cc(OCC(=O)NCCCN3CCOCC3)c12	none
COc1ccc2c(c1)Cc1cc(NC(=O)c3ccccc3-c3ccccc3C(=O)O)ccc1-2	none
COc1ccc(C(=O)NCCS(=O)(=O)N(C)C2CCCCC2)cc1	CRFR2-BP antag 50.6 (no result: Myeloid diff 2)
Cc1cccc(NC(=O)CSc2nc(C)nc3c2c(=O)n(C)c(=O)n3C)c1	none
CC(C)(C)OC(=O)C[C@@H]1C/C=C\C[C@@H](CC(=O)NCCO)C(=O)NC[C@@H](c2ccccc2)OC1=O	CendR NRP1 mod 18
Cc1cc(/C=C(/C#N)c2nc3ccccc3[nH]2)c(C)n1-c1cc(C(=O)O)cc(C(=O)O)c1	none
O=C(Nc1nnc([C@H]2C[C@H](O)[C@@H](CO)O2)s1)Nc1cccc(Cl)c1Cl	none (no result: CRFR2-BP antag)
O=C(Nc1nc(-c2ccc(F)c(F)c2)cs1)Nc1ccc(F)cc1F	none
CCOC(=O)c1c(CC(C)C)csc1N	CRFR2-BP antag 55
CCn1cc(S(=O)(=O)NC2CCCCC2)cn1	none (no result: Myeloid diff 2)
CCOc1ccccc1NC(=O)Cn1cnc2c(cnn2-c2ccc(C)c(C)c2)c1=O	CendR NRP1 mod 37.6
COc1ccc(NC(=O)C(Sc2ccccc2)c2ccccc2)c(OC)c1 (stereo not drawn)	CRFR2-BP antag 51
CCCNC(=S)Nc1ccc(CC(=O)OC)cc1	CendR NRP1 mod 24
Cn1c(C(=O)N2CCN(Cc3ccc4c(c3)OCO4)CC2)cc2c(=O)n(C)c3ccccc3c21	none
N#Cc1ccsc1NC(=O)CSc1ncnc2ccccc12	Myeloid diff 2 active
Nc1ccc(N=Nc2ccccc2)cc1[N+](=O)[O-]	CendR NRP1 mod 23, CRFR2-BP antag 63
CCOc1ccc(CCN2C(=O)C(=O)N([C@@H](Cc3ccccc3)CN3CCC[C@H]3CN3C(=O)C(=O)NC[C@@H]3Cc3ccc(O)cc3)C[C@@H]2Cc2ccc(O)cc2)cc1	none (no result: CRFR2-BP antag)
CS(=O)(=O)N(CC(=O)N1CCN(c2ccccc2)CC1)c1ccc(Cl)c(C(F)(F)F)c1	none
O=C(CCCC(=O)OCC(=O)c1cccs1)Nc1ccc(Oc2ccccc2)cc1	CendR NRP1 mod 23.2
Cc1c(NC(=O)CN2CCN(c3ccc(F)cc3)CC2)c(=O)n(-c2ccccc2)n1C	none
CCCc1cc(=O)n2[nH]c(C)c(-c3ccccc3)c2n1	none
Cc1nc2ccccc2n1CCC(=O)O	CendR NRP1 mod 33
CCCNC(=O)C1(C)CCCN(Cc2ccccc2N(C)C)C1 (stereo not drawn)	none (no result: CRFR2-BP antag)
O=C1c2ccccc2C(=O)N1CCc1csc(-c2cccc(F)c2)n1	none
Cc1ccc(C(=O)COC(=O)c2cc(Cl)ccc2O)cc1[N+](=O)[O-]	CendR NRP1 mod 44.6
COc1ccccc1N1C(=O)C2C(C(=O)c3ccccc3)=NN(c3ccc(Br)cc3)C2C1=O (stereo not drawn)	none
Cc1ccc(NC(=O)CN2C(=O)S/C(=C/c3ccc(-c4cc(C(=O)O)ccc4C)o3)C2=O)cc1C	NadD block 50
COc1ccccc1Cc1c(-c2ccccc2)nc2ccc(Cl)cn12	none (no result: CRFR2-BP antag)
C#CCCOC(=O)N1C2=NC(C(=O)OC)=C(C(=O)OC)[C@@H]3N(Cc4ccccc4)c4ccccc4[C@]23C[C@H]1C(=O)OC	none
